The text below walks through data of PubChem BioAssay.

One may read the inhibition as how much of the control response was suppressed.

Values without a mark were called inactive. How the calls were made is not given here.

Pantothenate synthetase (Mycobacterium tuberculosis (strain ATCC 25618 / H37Rv)), sequence (P9WIL5 whole entry, looked up): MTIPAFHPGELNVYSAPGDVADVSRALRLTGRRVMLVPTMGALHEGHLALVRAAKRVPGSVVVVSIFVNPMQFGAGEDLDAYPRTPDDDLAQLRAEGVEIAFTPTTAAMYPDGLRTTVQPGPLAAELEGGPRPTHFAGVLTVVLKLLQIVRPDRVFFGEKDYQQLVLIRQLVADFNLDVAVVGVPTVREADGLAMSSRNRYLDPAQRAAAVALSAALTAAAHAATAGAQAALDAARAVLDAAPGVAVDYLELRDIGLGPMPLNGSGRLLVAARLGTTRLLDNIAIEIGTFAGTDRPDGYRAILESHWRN

This assay addresses Pantothenate synthetase (Mycobacterium tuberculosis (strain ATCC 25618 / H37Rv)) (UniProt P9WIL5). Briefly: Recombinant Mtb pantothenate synthetase (PanC) inhibitors, coupled enzyme, confirmatory (AID 375).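 Further: 0% = full reaction with vehicle and 100% = no enzyme background.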 The note with it: coupled enzyme assay; at 10 µM, hits give high values.
With `OC(CCN1CCCCC1)(c1ccccc1)C1CCCCC1` (stereo not given), the inhibition was 0%.
For the molecule `CCN(CC)C(=O)c1ccc(CS(=O)(=O)c2ccc(OC)cc2)o1`, the inhibition is 1%.
The figure for `Cc1oc(-c2ccccc2F)nc1CS(=O)(=O)CC(=O)NCCCN1CCc2ccccc2C1` is 0%; for `COc1ccc(CCn2c(NCCCN3CCOCC3)nc3c2c(=O)[nH]c(=O)n3C)cc1` it is 0%.
The figure for `CS(=O)(=O)N1CCCC(C(=O)NCCCN2CCC(Cc3ccccc3)CC2)C1` (stereo not given) is 0%; for `N=c1c(C(=O)NCc2ccccc2)cc2c(=O)n3ccccc3nc2n1Cc1ccco1` it is 0%; for `CCOC(=O)c1cc2sc(C)cc2n1CC(=O)NCc1ccc(F)cc1` it is 2%.
In the case of `COC(=O)c1cccc(NC(=O)Cc2coc3cc(OC)ccc23)c1` it was 0%; in that of `Cc1cc(C(=O)CSc2nnc(-c3ccccc3)n2C)c(C)n1C`, 0%; in that of `CCC(=O)N1Cc2ccccc2-c2ccccc2C1=O`, 0%.
On to `O=C(NCc1ccco1)C1CC(=O)N(c2ccc(F)cc2)C1` (stereo not given), for which the inhibition was 4%.
With `COc1ccc2c(c1OC)C(=O)O[C@@H]2[C@H]1c2c(cc3c(c2OC)OCO3)CCN1C`, the inhibition was 0%.
The figure for `Cc1ccc2oc(-c3ccccc3C(=O)O)cc(=O)c2c1` is 13%; for `c1ccc(CCc2nn3c(Cn4cnc5ccccc54)nnc3s2)cc1` it is 5%; for `CC1CCCCN1C(=O)Cn1nnc(-c2cccnc2)n1` (stereo not given) it is 0%.
The figure for `COCCn1c(C)cc(C(=O)COC(=O)CCN2C(=O)c3ccccc3C2=O)c1C` is 0%.
Consider `COc1ccc(C(C)NC(=O)c2ccoc2C)cc1OC` (stereo not given), for which the inhibition was 5%.
In the case of `Cn1cc(CN2CCc3ccccc3C2)c2ccccc21` it was 9%; in that of `COc1cccc(CN(C(=O)c2cc3ccccc3oc2=O)C2CC2)c1`, 8%.
In the case of `O=C(O)c1c[nH]c2ccc(S(=O)(=O)N3CCN(c4ccc(F)cc4)CC3)cc2c1=O` it was 0%.
In the case of `CNC(=O)CSc1nnc(-c2cccc(S(=O)(=O)N3CCOCC3)c2)n1-c1ccc(F)cc1` it was 0%.
Take `Cc1ccc(C)c(OCCCC(C)(C)C(=O)O)c1`: the inhibition is 0%.
On to `COc1ccc(-c2noc(CCN3C(=O)c4ccccc4C3=O)n2)cc1OC`, for which the inhibition was 7%.
The figure for `CC(C)(C)C(=O)Cn1c[n+](N)cn1` is 1%; for `CCOC(=O)C1=C(C)N(C)C(=O)NC1c1cccc(O)c1` (stereo not given) it is 0%; for `CCOc1ccc(C2/C(=C(/O)c3ccccc3)C(=O)C(=O)N2CCCN(C)C)cc1OC` (stereo not given) it is 0%.
In the case of `CC1CCN(Cc2ccc(NC(=O)C3CCN(c4nnc(-n5cccc5)s4)CC3)cc2)CC1` it was 0%; in that of `CCn1c(SCC(N)=O)nnc1-c1ccc(S(=O)(=O)N2CCN(C)CC2)cc1`, 0%; in that of `NC(=O)c1cccc(S(=O)(=O)N2CCCCC2)c1`, 0%.
With `CCCCN(CCCC)C(=O)CN(C)S(=O)(=O)c1ccc2c(c1)n(C)c(=O)c(=O)n2C`, the inhibition was 5%.
In the case of `O=C(Oc1ccc(Cl)cc1N1C(=O)CCC1=O)c1ccco1` it was 6%; in that of `COCCNC(=O)c1ccc2c(c1)nc(C)n2-c1cccc(F)c1`, 9%.
In the case of `C=CCn1c(SCC(=O)Nc2ccc3c(c2)OCO3)nc2ccccc2c1=O` it was 2%.
The figure for `COc1ccc(Cn2nnnc2C(c2cccnc2)N2CCN(c3ccc(O)cc3)CC2)cc1` (stereo not given) is 0%; for `Cc1ccc(-c2cc(C(F)F)nc(NCC3CCCO3)n2)cc1` (stereo not given) it is 3%.
Turning to `CN(C)c1ccc(NC(=O)CSCc2nc3c(nnn3Cc3ccc(F)cc3)c(=O)[nH]2)cc1`, the inhibition is 3%.
As to `COc1cc(C(=O)Nc2cc(C)ccn2)cc(OC)c1OC`, the inhibition is 0%.
As to `O=C(CN1CCN(c2ncc(C(F)(F)F)cc2Cl)CC1)Nc1ccc2c(c1)OCO2`, the inhibition was 0%.
The figure for `COc1ccc(Br)cc1-c1noc(-c2ccccc2)n1` is 4%.
In the case of `COC(=O)c1[nH]c2ccccc2c1NS(=O)(=O)c1ccc(OC)cc1OC` it was 3%.
